Test results from PubChem BioAssay (NCI).
Compounds without any hit were thinned out: in the full panel of roughly 83,000, 20% have a hit.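 Values shown are percent growth following 48 h exposure of cells in 96-well plates to a single concentration of compound; below 10 was considered active.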 Activity calls are given as the source filed them.

System: KM12 colon
Experiment: NCI-60 one-dose screen, 48 h (100 = growth as untreated, 0 = no growth, -100 = all killed)
Settings: 10 µM unless noted
Procedure: Growth inhibition of the KM12 human tumor cell line is measured as a screen for anti-cancer activity. Cells are grown in 96 well plates and exposed to the test compound for 48 hours. Compounds are tested at a single concentration, which is 10^-5 M for most compounds. The reported endpoint is percent growth (GI% or GIPRCNT), where numbers from 0 - 100% represent growth inhibition, and numbers from -100% - 0 represent cell death. For example, a value of 40 represents 60% growth inhibition. A value of 0 means no net growth occurred over the course of the experiment. A value of -40 indicates 40% of cells at the beginning of the experiment died by the end of the experiment. A value of -100 means all cells are dead at the end of the experiment.
NCI-60 Human Tumor Cell Lines Screen was performed using the standard one-dose NCI protocol, which is described in more detail at https://dtp.cancer.gov/discovery_development/nci-60/default.htm.
Compounds with GIPRCNT values below 10 were considered active. Activity score was based on GIPRCNT using the following formula: […]
Score is 0 for GIPRCNT values of 100 or above, 50 for GIPRCNT values of 0, and 100 for GIPRCNT values of -100.

| Compound | growth |
| --- | --- |
| N/C(=N\c1nc2c(Br)cccc2s1)C(Br)Br | 3.67% (active) |
| COc1ccc(-c2nc3ccc(-c4nnc(SCC(=O)Nc5ccc(C(=O)/C=C/c6ccc(Cl)cc6)cc5)o4)cc3[nH]2)cc1OC | 104% (inactive) |
| Cc1sc2c(c1C)c(=O)nc1c(-c3nc(-c4ccc(F)cc4)no3)n[nH]n12 | 106% (inactive) |
| Nc1c(C(=O)Nc2ccc(Cl)cc2)sc2nc(-c3cnccn3)cc(-c3cccs3)c12 | 80.2% (inactive) |
| CCN1C(=S)N(c2ccccc2)C2NC(=O)N(/N=C/C=C/c3ccccc3OC)C21 (stereo not given) | 88.3% (inactive) |
| O=C(CN1CCOCC1)NNc1ncnc2ccccc12 | 97.1% (inactive) |
| CN(C)CCCNc1c2ccc(Cl)cc2nc2c1oc1ccc(Cl)cc12 | -56.3% (active) |
| COc1cc(/C=C/C(=O)c2cc(OC)c(OC)c(OC)c2)ccc1OCc1ccccc1 | 11.3% (inactive) |
| C#Cc1nc(C2=C(C)C(O)CC2)cs1 (stereo not given) | 63.9% (inactive) |
| CC(=O)Oc1ccccc1C(=O)Nc1ccc(C(=O)/C=C/c2ccncc2)cc1 | -31.9% (active) |
| CC(C)(O)c1cncc(-c2ccc3ncnc(N4CCc5cc(F)c(Cl)cc54)c3c2)c1 | 35.1% (inactive) |
| O=C1[C@H]2Cc3c([nH]c4ccccc34)[C@@H](c3ccc(Br)cc3)N2C(=O)CN1C1CCN(Cc2ccccc2)CC1 | 36.7% (inactive) |
| CCN(CC)c1ccc(C=O)c(OCc2cn(CC(=O)Nc3ccc(Cl)cc3)nn2)c1 | 70.4% (inactive) |
| COc1ccccc1/C=C/C=N/NC1=NC2C(S1)N(C)C(=O)N2C (stereo not given) | 18.2% (inactive) |
| CCOC(=O)c1c(Nc2ccccc2)nn2c(N)c(C#N)c(-c3ccccc3)nc12 | 77.7% (inactive) |
| Cn1ccnc1C(=O)/C=C/c1ccc(NC(=O)Nc2ccc(F)cc2)cc1 | 36.5% (inactive) |
| NS(=O)(=O)c1cccc(Nc2nc(SCC(=O)c3ccc([N+](=O)[O-])cc3)nc3ccccc23)c1 | 38.4% (inactive) |
| COc1ccc(-c2csc(N/N=C/c3c(-c4ccc(S(C)(=O)=O)cc4)nc4ccccn34)n2)cc1 | 103% (inactive) |
| CCCCN1C(=O)/C(=c2\sc3n(c2=O)C2C(NN=3)N(CC)C(=O)N2CC)c2cc(Cl)ccc21 (stereo not given) | 55.8% (inactive) |
| Cc1ccc(/C=C/c2nn3c(-c4ccco4)nnc3s2)cc1C | 110% (inactive) |

| Compound | growth |
| --- | --- |
| COc1cccc(N2CCN(c3ncnc4c3[nH]c3ccc(F)cc34)C[C@@H]2C)c1 | -71% (active) |
| OC1CCN(CCCOc2c3ccccc3nc3c2oc2ccc(Cl)cc23)CC1 | 1.06% (active) |
| CCOC(=O)c1csc(NC(=O)CSc2nc3sc4c(c3c(=O)n2-c2ccc(Cl)cc2)CCCC4)n1 | 109% (inactive) |
| N#Cc1nc(-c2ccccc2)oc1S(N)(=O)=O | 83.9% (inactive) |
| O=C(O)CCCCCN1C(=O)/C(=C/c2ccc(O)c(O)c2)SC1=S | 105% (inactive) |
| CC(C)(C)Nc1nc2c(OCCc3ccccc3)cccn2c1-c1ccc(Cl)cc1 | 32.7% (inactive) |
| CN1C(=O)N(c2ccccc2)C2N=C(N/N=C/c3ccccc3)SC21 (stereo not given) | 22% (inactive) |
| COc1ccc(COc2ccc(/C=C3/C(=O)Nc4cc(Cl)ccc43)cc2)cc1 | 101% (inactive) |
| COc1ccc(CNS(=O)(=O)/N=C2\NC(=O)NC2=C(Cl)Cl)cc1 | 17.1% (inactive) |
| CN(C)CCCOc1c2ccc(Cl)cc2nc2c1oc1ccccc12 | 0.963% (active) |
| CCCCCCNC(=O)Oc1ccc(/C(=C(/C)c2ccccc2)c2ccc(OCCN3CCCCCC3)cc2)cc1 | 32.3% (inactive) |
| O=C(CN1C(=O)/C(=C/c2ccccc2)SC1=S)N1CCOCC1 | 100% (inactive) |
| CCN1C(=S)N(CC)C2C1N=C(SC)N2/N=C/C=C/c1ccccc1[N+](=O)[O-] (stereo not given) | 97.6% (inactive) |
| Cc1nc(-c2cc3ccccc3oc2=O)ccc1C(=O)/C=C/c1ccccn1 | 6.06% (active) |
| C[C@@H]1CN(c2ccc3ncc(C#Cc4cncc(C(=O)Nc5ccc(CN6CCN(C)CC6)c(C(F)(F)F)c5)c4)n3n2)C[C@H](C)O1 | -7.61% (active) |
| CC1=C(C)C(=O)C(Nc2cccc(C(F)(F)F)c2)=C(Cl)C1=O | 67.2% (inactive) |
| Cc1cc2nc3c4cc(Cl)ccc4n(CC(=O)NCCN(C)C)c3nc2cc1C | 86.2% (inactive) |
| Cc1c(Nc2nnc(SCC(=O)Nc3sc4c(c3C#N)CCCC4)s2)c(=O)n(-c2ccccc2)n1C | 98% (inactive) |
| CCOC(=O)c1c(NC(=O)c2cccc(C(F)(F)F)c2)sc2cc(O)ccc12 | 95.5% (inactive) |
| CCOc1ccc2nc(NC(=O)c3ccc(C(F)(F)F)cc3)sc2c1 | 103% (inactive) |
